Results filed as inconclusive are left out. Activity calls are given as the source filed them. How the source made its calls: active means hit-call score of the fitted dose curve at least 0.9, where 1 is the maximum; inconclusive means response in the unintended direction; inactive means score below 0.9.

Sequence of human AKT serine/threonine Kinase 1 (AKT1), AKT1 (gene 207) (P31749 whole entry, looked up): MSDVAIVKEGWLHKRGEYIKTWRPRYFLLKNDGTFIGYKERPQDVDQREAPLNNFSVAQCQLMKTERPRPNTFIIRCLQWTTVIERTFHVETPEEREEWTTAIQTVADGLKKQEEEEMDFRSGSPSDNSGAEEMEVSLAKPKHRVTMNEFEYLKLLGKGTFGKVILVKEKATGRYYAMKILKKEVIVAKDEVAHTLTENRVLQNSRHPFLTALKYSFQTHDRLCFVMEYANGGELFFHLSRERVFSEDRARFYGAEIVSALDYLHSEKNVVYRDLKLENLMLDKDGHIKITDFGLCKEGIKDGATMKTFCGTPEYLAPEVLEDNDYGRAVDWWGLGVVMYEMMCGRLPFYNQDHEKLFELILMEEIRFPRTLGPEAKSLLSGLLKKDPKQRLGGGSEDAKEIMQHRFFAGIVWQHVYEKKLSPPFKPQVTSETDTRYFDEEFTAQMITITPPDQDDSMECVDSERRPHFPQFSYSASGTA
Sequence of human Beta-secretase (BACE), BACE1 (gene 23621) (P56817 whole entry, looked up): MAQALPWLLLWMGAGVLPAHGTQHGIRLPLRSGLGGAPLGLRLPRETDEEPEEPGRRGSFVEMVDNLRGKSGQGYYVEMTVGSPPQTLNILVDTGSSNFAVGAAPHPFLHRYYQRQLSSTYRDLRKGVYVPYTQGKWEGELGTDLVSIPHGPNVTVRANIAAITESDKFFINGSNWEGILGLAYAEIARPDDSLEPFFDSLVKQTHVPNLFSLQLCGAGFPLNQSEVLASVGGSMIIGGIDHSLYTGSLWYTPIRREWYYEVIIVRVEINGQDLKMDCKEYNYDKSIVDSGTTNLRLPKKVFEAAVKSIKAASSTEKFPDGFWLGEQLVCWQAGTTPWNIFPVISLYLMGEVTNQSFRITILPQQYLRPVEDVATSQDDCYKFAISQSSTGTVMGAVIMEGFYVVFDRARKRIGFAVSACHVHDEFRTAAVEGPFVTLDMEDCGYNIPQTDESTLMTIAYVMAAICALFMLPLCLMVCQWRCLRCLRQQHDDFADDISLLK

The target in one assay is Cytochrome P450 2C19 (Homo sapiens) (UniProt P33261). The assay can be described thus: NVS_ADME_hCYP2C19: NovaScreen (NVS) CYP450-related Enzyme Activity (ADME) Assay for human CYP2C19 (AID 2283113).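 Further: potency for inhibition seen as loss of fluorescent signal.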 An outline of the steps:
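Fluorescence intensity was measured 1 hour after chemicals were added to insect-cell-derived recombinant CYP2C19 with fluorogenic substrate. Decreased signal versus acetonitrile control was taken as reduced enzyme activity; initial testing used 10 uM in duplicate.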
For orientation: AC50 means the midpoint of the concentration-response curve, whichever way the signal moves. Take `CCCCCCCCCCCCCCCCCC[N+](C)(C)Cc1ccccc1`: the half-maximal activity concentration (AC50) is 1.8 µM (active).
With `Cc1ccc(N=Nc2c(O)ccc3ccccc23)c(C)c1`, the AC50 is 0.565 µM (active).
Still for that read-out and setting: the same measure for `CCCCCCCCCCCCCCC`: 10 µM (active).
Same read-out and setting: with `CC(C)CCOCCC(C)C` the figure was 5 µM (active); with `c1cc[nH]c1`, 0.992 µM (active).

Another assay deals with human AKT serine/threonine Kinase 1 (AKT1), AKT1 (gene 207) (UniProt P31749). The assay can be described thus: NVS_ENZ_hAKT1: NovaScreen (NVS) Enzymatic Assay for human AKT serine/threonine Kinase 1 (AKT1) (AID 2283138). Summed up:
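Recombinant human AKT1 with a specific substrate, product separated by electrophoretic mobility shift, read after 1 h. Compounds at 25 uM in duplicate, then concentration-response up to 50 uM for hits; inhibition relative to DMSO.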
In the case of `O=C(CCCN1CCC(O)(c2ccc(Cl)cc2)CC1)c1ccc(F)cc1`, the call was inactive.
As for `CCC(C)c1ccccc1O` (centres undefined), the compound was classed as inactive.
Still for that read-out and setting: with `CCCCCCCCCCCCOS(=O)(=O)O` the entry was “inactive”.

The next assay has as its target human Beta-secretase (BACE), BACE1 (gene 23621) (UniProt P56817). The assay can be described thus: NVS_ENZ_hBACE: NovaScreen (NVS) Enzymatic Assay for human Beta-secretase (BACE) (AID 2283140).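 Further: hits are inhibitors that reduce fluorescent substrate signal versus DMSO.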 An outline of the steps: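 Cell-free assay of recombinant Sf9-expressed human BACE with fluorescent substrate, read by fluorescence intensity after 1 h. Primary screen in duplicate at 25 uM; actives then run in concentration series; loss of signal relative to DMSO.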
In the case of `CNNCc1ccc(C(=O)NC(C)C)cc1`, the outcome was inactive.
On the same count and under the same terms, the same measure for `CCOC(C)=O`: “inactive”; for `NS(=O)(=O)O`: “inactive”.
For `CCCCc1oc2ccccc2c1C(=O)c1cc(I)c(OCCN(CC)CC)c(I)c1`, the AC50 is 3.91 µM (active).
On the same count and under the same terms, the same measure for `CCCCCCCCCCCCOS(=O)(=O)O`: 2.91 µM (active).
`CN(Cc1cnc2nc(N)nc(N)c2n1)c1ccc(C(=O)N[C@@H](CCC(=O)O)C(=O)O)cc1`: the result was inactive.

The values above are taken from PubChem BioAssay (EPA / NIEHS).
